In PubChem BioAssay (NCATS):
Records with an inconclusive call do not appear. A call without a number means that no potency is given here. Activity calls are given as the source filed them. Unless noted, calls follow the shape of the dose curve; as a rule, active = well fitted curve in the direction sought with a large enough effect; inconclusive = small, poorly fitted or top-dose-only effect, or another doubt; inactive = no such curve, though single readings can be large; an effect the other way counts as inactive or inconclusive.

What was measured:
[1] = NCATS anti-infectives library activity on HEK293 viability as a counter-qHTS vs the C. elegans viability qHTS (AID 1745854)
In short: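 HEK293 cells, 1500 per well, exposed 24 hr at 37C in 5% CO2 to compounds in a 1:5 titration, up to 41.7 uM final. Viability read as CellTiter-Glo luminescence after 10 min at room temperature.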

[2] = NCATS anti-infectives library activity on the primary C. elegans qHTS viability assay (AID 1745855; calls by dose curve)
In short: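 Viability is taken from GFP fluorescence of PE254-GFP-FLuc C. elegans imaged by laser cytometry over 7 days. Ten L1 worms per well grow at 21 °C on TOP10 E. coli capsules with titrated compound; levamisole marks toxicity.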

[3] = target: Glucocorticoid receptor (Homo sapiens) (UniProt P04150); assay: GR-GFP Redistribution (AID 450;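 active = compounds whose dose series gives a full or clear partial fitted curve of increased nuclear translocation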; also: potency is read from the fitted curve at half-maximal effect); details: U2OS GR-GFP nuclear translocation, laser cytometry, 2 h
[4] = target: Glucocorticoid receptor (Homo sapiens) (UniProt P04150); assay: GR-EFC Redistribution (AID 451; calls by dose curve; also: potency is read from the fitted curve at half-maximal effect); details: CHO-K1 GR-EFC translocation, beta-gal luminescence, 2 h
In short: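 Translocation of GR-ED fusion to nuclear EA restores b-gal, read by luminescence after 1 h room-temperature detection. Engineered CHO-K1 biosensor cells, 1,000/well, exposed 2 h at 37 C to titrations up to 46 uM final.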

[5] = target: Mitogen-activated protein kinase 10 (Mus musculus) (UniProt Q61831); assay: JNK3 AlphaScreen Assay (AID 530; active = well fitted curve in either direction with a large enough effect, not every such curve was filed as active;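 also: kinase came from lysate of stimulated human HepG2 cells; signal reports phosphorylation of biotinylated GST-cJun 1-79 at Ser73 with 10 µM ATP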)
In short: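 Room-temperature AlphaScreen kinase assay; pre-activated HepG2 lysate as JNK3 source, biotin-GST-cJun(1-79) substrate, 10 uM ATP, compound 15 min preincubation.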

[6] = target: Cytochrome P450 2C19 (Homo sapiens) (UniProt P33261); assay: qHTS Assay for Inhibitors and Substrates of Cytochrome P450 2C19 (AID 899); also: potency is read from the fitted curve at half-maximal effect; nearly all actives have a fitted effect of over 60% in size
In short: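 5nM enzyme + 10uM Luciferin-H EGE (=KM), 50mM KPO4; cpd pin-transferred, 10 min 37C; NADPH regen, 60 min 37C; stopped w/ luciferin detection reagent, 20 min; luminescence. Normalized to 57uM ketoconazole (AC100).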

[7] = target: Ubiquitin carboxyl-terminal hydrolase 1 (Homo sapiens) (UniProt O94782); assay: Inhibitors of USP1/UAF1: Pilot qHTS (AID 504865);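 also: rhodamine fluorescence freed from ubiquitin-rhodamine substrate followed over time; top concentration of the series differs between compounds; nearly all actives have a fitted effect of over 35% in size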
In short: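 In 50mM HEPES pH 7.8 containing 0.5mM EDTA, 1mM TCEP, 0.1 mg/ml BSA and 0.01% Tween-20, 1nM USP1/UAF1 is exposed to compound for 15 min, then Ub-Rho (150nM final) is added and fluorescence is read over time.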

[8] = target: DNA dC->dU-editing enzyme APOBEC-3G (Homo sapiens) (UniProt Q9HC16); assay: qHTS for inhibitors of Vif-A3G interactions: Validation (AID 588379)
In short: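 HeLa cells stably expressing Vif and A3G-eYFP, 700 cells/well, incubated overnight at 37 deg C, then exposed to compound overnight at 37 deg C. Inhibition of Vif-mediated degradation read as increased yellow fluorescence (Ex 488/Em 500-530) by laser-scanning cytometry.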

[9] = target: Cytochrome P450 3A4 (Homo sapiens) (UniProt P08684); assay: qHTS Assay for Inhibitors and Substrates of Cytochrome P450 3A4 (AID 884); also: nearly all actives have a fitted effect of over 50% in size; also: potency is read from the fitted curve at half-maximal effect
In short: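 20 nM human CYP3A4 with 25 uM Luciferin-PPXE (at KM) in 200 mM KPO4, preincubated 10 min with compound; NADPH regeneration started a 60 min RT reaction. Luciferin detected by luminescence, normalized to 57 uM ketoconazole as full inhibition.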

[10] = Confirmation and Secondary Assay for Modulators of Hemoglobin Beta Chain Splicing at IVS2 654 locus (AID 910);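 also: HeLa cells stably carrying EGFP split by mutant beta-globin IVS2-654 intron; per-well total GFP intensity by laser scanning cytometry after 2-day treatment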
In short: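 Readout: per-well total peak green fluorescence (488 nm ex, 500–520 nm em) from objects 5–250 µm, reflecting correct splicing of an EGFP-654 reporter. Compounds were applied for 2 days at 37 °C to overnight-plated HeLa EGFP-654 cells; controls were DMSO and 500 nM IVS2-654 PNA.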

[11] = Confirmation and Secondary Assay for Modulators of Hemoglobin Beta Chain Splicing at IVS2 705 locus (AID 930);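 also: HeLa cells stably expressing the EGFP-705 splicing reporter; GFP fluorescence per well restored by corrected splicing of the IVS2-705 intron in EGFP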
In short: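 Secondary splice-site specificity test uses HeLa expressing CMV-driven EGFP interrupted by IVS2-705; cells were treated 2 days at 37C with 500 nM antisense PNA as positive control.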

[12] = target: N-terminal Xaa-Pro-Lys N-methyltransferase 1 (Homo sapiens) (UniProt Q9BV86); assay: Confirmatory qHTS for Inhibitors of N-terminal methyltransferase 1 (NTMT1): MTaseGlo Assay (AID 1645874); also: potency is read from the fitted curve at half-maximal effect; nearly all actives have a fitted effect of over 65% in size
In short: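 Compounds are incubated with 125 nM NTMT1 and 100 uM SAM for 15 min before the SPKRIA peptide (1 uM) starts a 30 min room-temperature methylation. SAH is measured by coupled luciferase luminescence and curves fitted to a Hill equation.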

[13] = AP1 Signaling Pathway (AID 357; active = well fitted curve in either direction with a large enough effect, not every such curve was filed as active;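 also: ME-180 reporter cells stimulated with EGF at its EC50 level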); details: ME-180 AP-1-bla reporter, EGF-induced, beta-lactamase ratio, 5 h
In short: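 Read-out was the 460nm/530nm emission ratio (excitation 405nm) after CCF4 loading for 2.5 hours at room temperature. Cells carried an AP-1-driven beta-lactamase reporter, were stimulated with EC50 EGF plus compound for 5 hours, and AC50 values came from titrations.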

[14] = Stat Signaling Pathway (AID 446; active = well fitted curve in either direction with a large enough effect, not every such curve was filed as active;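 also: ME-180 cervical cancer cells given 40 pM IL-6 alongside compound; SIE-controlled beta-lactamase reporter measured as 460/530 nm FRET emission ratio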); details: ME-180 (cervical carcinoma) SIE beta-lactamase reporter, IL-6 stimulated, 5 h
In short: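 IL-6/STAT signaling read in ME-180 cells via an SIE beta-lactamase reporter. Stimulus was 40 pM IL-6 (its AC50) for 5 hrs, so both activation and inhibition register.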

[15] = target: 3',5'-cyclic-AMP phosphodiesterase 4B (Homo sapiens) (UniProt Q07343); assay: qHTS Assay for Inhibitors of PDE-IV (AID 607; active = well fitted activation curve with a large enough effect in the main read-out, with a control signal flat, not every such curve was filed as active)
In short: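 Live HEK293 cells with a modified cyclic nucleotide-gated (CNG) channel report intracellular cAMP via membrane-potential dye fluorescence (ex 535/em 590 nm). Endogenous PDE-IV was targeted. Compounds were tested at up to 22.9 uM final; RO 20-1724 100 uM served as control.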

[16] = target: Cytochrome P450 3A4 (Homo sapiens) (UniProt P08684); assay: qHTS Assay for Activators of Cytochrome P450 3A4 (AID 885); also: nearly all actives have a fitted effect of over 65% in size
In short: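 Quantitative HTS format: compounds preincubated with 20nM human CYP3A4 and Luciferin-PPXE substrate at KM, reaction started by NADPH regeneration, stopped after 60 min, luciferase luminescence read 20 min later.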

[17] = target: Pyruvate kinase (Leishmania mexicana) (UniProt Q27686); assay: qHTS Validation Assay for Inhibitors of Leishmania Mexicana Pyruvate Kinase (AID 945)
In short: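 Read-out: luminescence from PKLight stop/detection reagent, data normalized to DMSO. Reaction: 0.2 nM E451W LmPYK, 0.5 mM PEP, 0.1 mM ADP, pH 7.2, 1 h room temperature.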

[18] = target: Pyruvate kinase PKM (Homo sapiens) (UniProt P14618); assay: qHTS Assay for Activators of Human Muscle Pyruvate Kinase (AID 954; active = well fitted curve in the direction sought with a large enough effect, not every such curve was filed as active)
In short: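 Enzyme was run at intermediate activity so both inhibitors and activators could be detected. ATP formed from ADP and PEP by 0.1 nM human PKM2 during a 1 h room-temperature incubation was quantified by coupled luciferase luminescence.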

[19] = target: Voltage-gated inwardly rectifying potassium channel KCNH2 (Homo sapiens) (UniProt Q12809); assay: qHTS Assay for Small Molecule Inhibitors of the Human hERG Channel Activity (AID 588834);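 also: lower thallium flux fluorescence means stronger hERG block; nearly all actives have a fitted effect of over 50% in size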; also: potency is read from the fitted curve at half-maximal effect; as to activity change, negative = inhibition: top concentration of the series differs between compounds
In short: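 hERG-BacMam U2OS, 2000 cells/well; 0.7X FluxOR loading 1 hr RT dark; cpd ~10 min 37 °C; stim buffer; FDSS fluorescence 2 min @ 1 s; AC50 Hill fit.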

[20] = qHTS Assay for Lipid Storage Modulators (AID 1519; calls by dose curve); details: Drosophila S3 cells, BODIPY lipid droplet/cell ratio, laser cytometry, cells loaded with oleic acid
In short: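 Cells seeded at 5,000 per well were treated with compounds over a concentration series and loaded with oleic acid (400 uM, as added). Lipid droplet fluorescence (488 nm excitation, 500-530 nm channel) was read by laser-scanning cytometry and normalized to 20 uM Triacsin C.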

Sequence of Cytochrome P450 3A4 (Homo sapiens) (P08684 whole entry, looked up): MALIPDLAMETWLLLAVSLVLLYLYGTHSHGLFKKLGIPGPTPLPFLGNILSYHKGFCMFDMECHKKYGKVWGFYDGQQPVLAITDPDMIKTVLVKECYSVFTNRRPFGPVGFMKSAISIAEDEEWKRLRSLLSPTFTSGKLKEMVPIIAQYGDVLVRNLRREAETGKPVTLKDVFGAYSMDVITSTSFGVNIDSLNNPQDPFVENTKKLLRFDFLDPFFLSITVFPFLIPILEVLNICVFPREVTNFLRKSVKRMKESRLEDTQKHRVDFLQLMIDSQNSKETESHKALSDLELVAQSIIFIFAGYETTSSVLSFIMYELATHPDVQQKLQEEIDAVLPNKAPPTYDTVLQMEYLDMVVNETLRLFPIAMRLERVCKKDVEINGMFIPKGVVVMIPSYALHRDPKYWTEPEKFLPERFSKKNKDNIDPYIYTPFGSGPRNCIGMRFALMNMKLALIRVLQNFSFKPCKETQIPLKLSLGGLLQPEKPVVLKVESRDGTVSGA
Sequence of Ubiquitin carboxyl-terminal hydrolase 1 (Homo sapiens) (O94782 whole entry, looked up): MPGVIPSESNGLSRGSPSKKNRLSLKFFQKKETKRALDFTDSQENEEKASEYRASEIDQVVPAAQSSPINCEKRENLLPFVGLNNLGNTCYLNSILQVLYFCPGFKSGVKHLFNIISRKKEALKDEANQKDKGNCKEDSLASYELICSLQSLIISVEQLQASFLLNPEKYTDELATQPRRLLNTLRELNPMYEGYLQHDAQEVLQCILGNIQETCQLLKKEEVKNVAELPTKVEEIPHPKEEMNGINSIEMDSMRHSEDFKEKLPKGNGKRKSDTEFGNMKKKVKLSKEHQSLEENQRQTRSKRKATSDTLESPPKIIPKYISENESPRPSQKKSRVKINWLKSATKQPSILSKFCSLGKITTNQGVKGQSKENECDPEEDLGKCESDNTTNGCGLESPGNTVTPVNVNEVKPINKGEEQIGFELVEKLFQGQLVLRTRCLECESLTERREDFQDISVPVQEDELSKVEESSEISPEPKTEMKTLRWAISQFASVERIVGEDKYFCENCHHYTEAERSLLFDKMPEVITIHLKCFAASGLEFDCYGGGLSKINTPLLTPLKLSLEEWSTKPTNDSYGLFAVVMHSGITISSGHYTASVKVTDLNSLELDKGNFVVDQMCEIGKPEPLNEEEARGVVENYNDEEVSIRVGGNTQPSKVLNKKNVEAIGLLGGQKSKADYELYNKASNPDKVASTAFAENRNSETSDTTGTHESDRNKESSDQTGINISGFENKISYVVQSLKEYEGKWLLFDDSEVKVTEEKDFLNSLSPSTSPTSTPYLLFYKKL
Sequence of N-terminal Xaa-Pro-Lys N-methyltransferase 1 (Homo sapiens) (Q9BV86 whole entry, looked up): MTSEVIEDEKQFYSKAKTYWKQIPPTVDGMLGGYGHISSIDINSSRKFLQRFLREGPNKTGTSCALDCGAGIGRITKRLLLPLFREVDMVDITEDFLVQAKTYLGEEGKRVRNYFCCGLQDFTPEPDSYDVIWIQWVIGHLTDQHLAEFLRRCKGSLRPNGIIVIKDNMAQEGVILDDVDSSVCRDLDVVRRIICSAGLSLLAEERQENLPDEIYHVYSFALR
Sequence of Cytochrome P450 2C19 (Homo sapiens) (P33261 whole entry, looked up): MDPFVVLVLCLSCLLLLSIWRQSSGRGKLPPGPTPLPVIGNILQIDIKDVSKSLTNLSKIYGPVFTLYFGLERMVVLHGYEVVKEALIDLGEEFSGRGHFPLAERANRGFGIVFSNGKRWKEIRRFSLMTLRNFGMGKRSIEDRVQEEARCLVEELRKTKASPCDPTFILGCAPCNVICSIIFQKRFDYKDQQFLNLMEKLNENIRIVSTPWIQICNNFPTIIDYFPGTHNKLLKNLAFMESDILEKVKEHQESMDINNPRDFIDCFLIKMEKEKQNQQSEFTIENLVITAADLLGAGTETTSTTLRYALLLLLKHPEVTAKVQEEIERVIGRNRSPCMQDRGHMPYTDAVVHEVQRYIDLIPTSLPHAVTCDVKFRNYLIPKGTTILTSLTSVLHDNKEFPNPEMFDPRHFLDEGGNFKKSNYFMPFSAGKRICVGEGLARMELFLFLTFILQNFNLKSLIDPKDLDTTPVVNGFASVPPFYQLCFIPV
Sequence of DNA dC->dU-editing enzyme APOBEC-3G (Homo sapiens) (Q9HC16 whole entry, looked up): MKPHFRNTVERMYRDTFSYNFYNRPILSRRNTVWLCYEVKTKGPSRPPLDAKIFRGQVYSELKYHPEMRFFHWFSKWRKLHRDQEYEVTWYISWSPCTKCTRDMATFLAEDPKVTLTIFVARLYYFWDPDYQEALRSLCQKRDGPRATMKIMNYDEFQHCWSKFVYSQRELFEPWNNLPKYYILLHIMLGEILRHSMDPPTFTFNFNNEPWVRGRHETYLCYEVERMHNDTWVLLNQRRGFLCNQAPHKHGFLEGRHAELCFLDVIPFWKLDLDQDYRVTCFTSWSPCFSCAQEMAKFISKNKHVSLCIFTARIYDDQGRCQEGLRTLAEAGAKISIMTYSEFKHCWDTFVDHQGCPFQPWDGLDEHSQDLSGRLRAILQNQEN
Sequence of Glucocorticoid receptor (Homo sapiens) (P04150 whole entry, looked up, the tested form may be a part): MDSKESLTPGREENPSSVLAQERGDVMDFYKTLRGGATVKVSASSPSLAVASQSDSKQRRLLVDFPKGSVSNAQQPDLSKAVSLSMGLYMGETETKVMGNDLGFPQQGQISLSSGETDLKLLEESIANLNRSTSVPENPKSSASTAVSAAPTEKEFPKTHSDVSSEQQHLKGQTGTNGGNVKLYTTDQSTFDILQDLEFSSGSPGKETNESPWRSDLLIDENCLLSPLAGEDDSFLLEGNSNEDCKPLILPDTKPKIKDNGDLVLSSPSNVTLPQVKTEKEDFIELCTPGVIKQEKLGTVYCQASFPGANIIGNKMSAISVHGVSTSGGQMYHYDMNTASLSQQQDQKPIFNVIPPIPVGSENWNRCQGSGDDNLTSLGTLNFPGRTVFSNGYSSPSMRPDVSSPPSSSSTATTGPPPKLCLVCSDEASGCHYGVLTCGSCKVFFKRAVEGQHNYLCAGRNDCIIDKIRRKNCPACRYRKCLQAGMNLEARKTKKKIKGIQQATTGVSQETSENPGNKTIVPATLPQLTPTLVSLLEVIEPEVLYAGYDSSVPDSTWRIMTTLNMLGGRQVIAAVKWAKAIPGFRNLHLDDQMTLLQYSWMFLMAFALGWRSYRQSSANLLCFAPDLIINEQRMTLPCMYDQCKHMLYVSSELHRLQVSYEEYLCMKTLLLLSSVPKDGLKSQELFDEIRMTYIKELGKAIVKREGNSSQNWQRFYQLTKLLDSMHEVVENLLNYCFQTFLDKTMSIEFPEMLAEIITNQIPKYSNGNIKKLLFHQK
Sequence of Voltage-gated inwardly rectifying potassium channel KCNH2 (Homo sapiens) (Q12809 whole entry, looked up): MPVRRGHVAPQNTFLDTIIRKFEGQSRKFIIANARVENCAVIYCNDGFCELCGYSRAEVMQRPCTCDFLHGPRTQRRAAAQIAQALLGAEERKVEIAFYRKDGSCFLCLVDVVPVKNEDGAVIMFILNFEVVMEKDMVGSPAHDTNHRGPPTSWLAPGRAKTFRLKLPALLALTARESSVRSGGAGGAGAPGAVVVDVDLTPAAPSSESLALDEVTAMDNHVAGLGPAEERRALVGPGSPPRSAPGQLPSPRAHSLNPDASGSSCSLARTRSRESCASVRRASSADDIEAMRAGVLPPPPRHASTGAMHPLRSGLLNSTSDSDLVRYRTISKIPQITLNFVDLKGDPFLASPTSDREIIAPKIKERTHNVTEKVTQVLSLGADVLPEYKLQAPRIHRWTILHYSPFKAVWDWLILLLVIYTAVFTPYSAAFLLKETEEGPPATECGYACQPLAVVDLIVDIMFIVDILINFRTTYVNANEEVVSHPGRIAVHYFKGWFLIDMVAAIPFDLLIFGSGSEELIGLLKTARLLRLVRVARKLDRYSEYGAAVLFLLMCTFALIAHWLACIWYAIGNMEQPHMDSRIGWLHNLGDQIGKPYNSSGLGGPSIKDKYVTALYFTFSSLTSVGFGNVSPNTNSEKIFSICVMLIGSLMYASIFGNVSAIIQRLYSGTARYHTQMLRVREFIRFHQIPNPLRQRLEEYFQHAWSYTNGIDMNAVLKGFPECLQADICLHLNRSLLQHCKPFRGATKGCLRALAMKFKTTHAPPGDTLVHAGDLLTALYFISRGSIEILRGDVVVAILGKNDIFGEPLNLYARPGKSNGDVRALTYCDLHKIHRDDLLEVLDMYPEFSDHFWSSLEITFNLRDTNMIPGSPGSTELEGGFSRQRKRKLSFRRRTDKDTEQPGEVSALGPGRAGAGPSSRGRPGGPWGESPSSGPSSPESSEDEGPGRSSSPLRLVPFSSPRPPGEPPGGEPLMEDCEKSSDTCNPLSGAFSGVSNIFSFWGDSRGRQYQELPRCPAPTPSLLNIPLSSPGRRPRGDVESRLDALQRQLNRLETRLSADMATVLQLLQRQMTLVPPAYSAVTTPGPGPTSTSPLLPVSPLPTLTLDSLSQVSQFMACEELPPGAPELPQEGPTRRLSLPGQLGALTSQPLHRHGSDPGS
Sequence of Pyruvate kinase (Leishmania mexicana) (Q27686 2-499 E452W): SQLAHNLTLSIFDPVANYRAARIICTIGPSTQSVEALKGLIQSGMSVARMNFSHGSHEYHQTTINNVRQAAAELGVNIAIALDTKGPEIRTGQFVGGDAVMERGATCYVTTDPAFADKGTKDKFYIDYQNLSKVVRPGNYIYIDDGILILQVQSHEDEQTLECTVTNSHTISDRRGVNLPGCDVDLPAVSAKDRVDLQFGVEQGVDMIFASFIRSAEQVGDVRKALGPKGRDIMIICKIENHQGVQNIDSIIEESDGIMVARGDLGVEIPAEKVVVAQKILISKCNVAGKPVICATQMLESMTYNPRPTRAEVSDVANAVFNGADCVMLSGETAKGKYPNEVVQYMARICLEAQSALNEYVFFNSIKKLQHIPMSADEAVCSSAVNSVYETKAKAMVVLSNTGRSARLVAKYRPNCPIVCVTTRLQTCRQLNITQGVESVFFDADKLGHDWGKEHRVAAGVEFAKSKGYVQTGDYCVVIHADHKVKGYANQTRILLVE

In the case of `N#C[C@@H]1C[C@@H]2C[C@@H]2N1C(=O)[C@@H](N)C12CC3CC(CC(O)(C3)C1)C2`, the outcome [1] is reported as “inactive” and the Potency [2] is reported as “inactive”.
In the case of `Clc1ccccc1CNCC1CCC(CNCc2ccccc2Cl)CC1` (stereo unspecified), the Potency [3] is reported as > 46 µM (inactive), the Potency [4] is reported as > 46 µM (inactive) and the Potency [5] is reported as “inactive”. For the same compound, the Potency [6] was 0.794 µM (active), the Potency [7] was “inactive” and the Potency [8] was “inactive”.
In the case of `Nc1ncnc2c1c(I)cn2C1OC(CO)C(O)C1O` (stereo unspecified), the Potency [9] is reported as “inactive”, the outcome [10] is reported as “inactive” and the outcome [11] is reported as “inactive”. The Potency [7] was “inactive” and the Potency [12] was 0.851 µM (active).
In the case of `CC(C)=CCC/C(C)=C/CC/C(C)=C/CSc1ccccc1C(=O)O`, the activity change, negative = inhibition ([13]; at 38 µM (top of the series)) is reported as 14.1% (inactive), the activity, negative = inhibition ([14]; at 38 µM (top of the series)) is reported as 1.75% (inactive) and the Potency [3] is reported as > 46 µM (inactive). For the same compound, the Potency [4] was > 46 µM (inactive), the Potency [5] was “inactive” and the Potency [15] was “inactive”. For the same compound, the Potency [16] was “inactive”, the Potency [17] was “inactive” and the outcome [18] was “inactive”. The Potency [19] was “inactive” and the Potency [12] was 39.8 µM (active).
For `CCOC(=O)CCC(=O)O[C@H]1[C@H](O[C@@H]2[C@@H](C)[C@H](O[C@H]3C[C@@](C)(OC)[C@@H](O)[C@H](C)O3)[C@@H](C)C(=O)O[C@H](CC)[C@@](C)(O)[C@H](O)[C@@H](C)C(=O)[C@H](C)C[C@@]2(C)O)O[C@H](C)C[C@@H]1N(C)C`, the activity change, negative = inhibition ([13]; at 17.2 µM (top of the series)) was -0.678% (inactive), the activity, negative = inhibition ([14]; at 17.2 µM (top of the series)) was 1.81% (inactive) and the Potency [3] was > 20.6 µM (inactive).
For `O=C(O)c1ccc2c3c1cccc3c(=O)n1c3ccccc3nc21`, the Potency [3] was > 46 µM (inactive), the Potency [4] was > 46 µM (inactive) and the Potency [6] was 3.98 µM (active). For the same compound, the Potency [8] was “inactive”.
In the case of `CS(=O)(=O)CCNCc1nc(-c2ccc3ncnc(Nc4ccc(OCc5cccc(F)c5)c(Cl)c4)c3c2)cs1`, the Potency [9] is reported as 2.51 µM (active) and the Potency [16] is reported as “inactive”.
With `Cc1nc2c(O)cccc2c(=O)[nH]1` the Potency [3] was > 46 µM (inactive), the Potency [4] was > 46 µM (inactive) and the Potency [5] was “inactive”. The Potency [6] was 0.398 µM (active), the Potency [7] was “inactive” and the Potency [8] was “inactive”. For the same compound, the outcome [1] was “inactive” and the Potency [2] was “inactive”.
In the case of `C=CC(=O)c1ccc2ccccc2c1`, the Potency [9] is reported as 25.1 µM (active) and the Potency [16] is reported as “inactive”.
For `CN1CCN(CCC=C2c3ccccc3Sc3ccc(S(=O)(=O)N(C)C)cc32)CC1`, the activity change, negative = inhibition ([13]; at 38 µM (top of the series)) was 18.8% (inactive), the Potency [16] was “inactive” and the outcome [10] was “inactive”. The outcome [11] was “inactive”, the Potency [17] was “inactive” and the outcome [18] was “inactive”. For the same compound, the Potency [7] was “inactive” and the Potency [19] was 10 µM (active).
For `C=C1C(=O)O[C@H]2[C@H]1CC/C(C)=C\CC[C@@]1(C)O[C@@H]21`, the Potency [19] was “inactive”.
In the case of `Cc1nc(CN(C)c2ncnc3ccc(-c4ccc5c(c4)OCO5)cc23)cs1`, the Potency [12] is reported as 4.26 µM (active).
In the case of `COc1cc(/C=C(\C#N)C(N)=O)cc(CSc2nc3ccccc3s2)c1O`, the Potency [4] is reported as > 46 µM (inactive), the Potency [15] is reported as “inactive” and the Potency [9] is reported as 3.98 µM (active). For the same compound, the Potency [16] was “inactive”, the Potency [6] was 3.16 µM (active) and the Potency [8] was “inactive”.
With `COc1cc(OC)c2ccc(=O)oc2c1` the Potency [9] was 31.6 µM (active), the Potency [16] was “inactive” and the outcome [10] was “inactive”. For the same compound, the outcome [11] was “inactive”, the activity change, negative = inhibition ([20]; at 57.5 µM (top of the series)) was 13.4% (inactive) and the max response ([20]; measured here: cell count channel max response) was 9.58%. For the same compound, the max response ([20]; measured here: lipid channel max response) was 25.2%.
